Source: PubChem BioAssay (NCI)
About 83,000 compounds went through this panel and 20% of them were active in at least one assay; those are over-represented in the sample as a whole.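 Method: cells in 96-well plates; compound added at one concentration; 48 h incubation; percent growth measured; values under 10 scored active.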 Calls of active or inactive are those of the source.

Test system: HOP-62 NSCLC
Experiment: NCI-60 one-dose screen, 48 h (100 = growth as untreated, 0 = no growth, -100 = all killed)
Details: 10 µM unless noted
Protocol: Growth inhibition of the HOP-62 human Non-Small Cell Lung tumor cell line is measured as a screen for anti-cancer activity. Cells are grown in 96 well plates and exposed to the test compound for 48 hours. Compounds are tested at a single concentration, which is 10^-5 M for most compounds. The reported endpoint is percent growth (GI% or GIPRCNT), where numbers from 0 - 100% represent growth inhibition, and numbers from -100% - 0 represent cell death. For example, a value of 40 represents 60% growth inhibition. A value of 0 means no net growth occurred over the course of the experiment. A value of -40 indicates 40% of cells at the beginning of the experiment died by the end of the experiment. A value of -100 means all cells are dead at the end of the experiment.
NCI-60 Human Tumor Cell Lines Screen was performed using the standard one-dose NCI protocol, which is described in more detail at https://dtp.cancer.gov/discovery_development/nci-60/default.htm.
Compounds with GIPRCNT values below 10 were considered active. Activity score was based on GIPRCNT using the following formula: […]
Score is 0 for GIPRCNT values of 100 or above, 50 for GIPRCNT values of 0, and 100 for GIPRCNT values of -100.

| SMILES | growth |
| --- | --- |
| CCN(CC)CCCNc1cc(OC)c(OC)c2cccnc12 | 58.3% (inactive) |
| Nc1ncnc2c1N=C(c1ccc(F)cc1)CC(c1cccc(Nc3ccnc4cc(Cl)ccc34)c1)N2 (stereo not given) | 73.5% (inactive) |
| COc1ccc(C2CC(n3ccnc3)c3cc(OC)c(OC)c(OC)c32)cc1O (stereo not given) | 80.8% (inactive) |
| O=C1c2cccnc2C(=O)c2c1c(C(=O)OCCc1ccccn1)c1ccccn21 | -79% (active) |
| CCn1cc(Cc2cc(C(=O)Nc3cc4cc(OC)c(OC)cc4c(C)n3)ccc2Cl)cn1 | 39.8% (inactive) |
| COC(=O)c1c2c(c(C)[n+]([O-])c1C)C(=O)C(NCc1ccccc1)=CC2=O | 67.1% (inactive) |
| O=C1CCCCN1c1ccc(C2=NCCCN2)cc1 | 101% (inactive) |
| O=C(/C=C/C12c3ccccc3C(c3ccccc31)C1C(=O)NC(=O)C12)c1ccc(I)cc1 (stereo not given) | 69.3% (inactive) |
| O=C1/C(=C/c2c[nH]c(=O)[nH]c2=O)SC(=S)N1Cc1ccccc1 | 101% (inactive) |
| COc1ccc(/C=C2\c3cc(OC)c(OC)c(OC)c3CC[C@@H]2O)cc1F | 32.6% (inactive) |
| CSc1ccc2c3c(n(C[C@H](O)CO)c(=O)c2c1)-c1ccccc1C3=O | 21.5% (inactive) |
| O=C(/C=C/C12c3ccccc3C(c3ccccc31)C1C(=O)NC(=O)C12)c1ccco1 (stereo not given) | 17.7% (inactive) |
| CSc1ccc(N2C(=N)C(=S)N(c3ccc(C)cc3)C2=O)cc1 | 86.2% (inactive) |
| Fc1cccc(CNc2c3ccccc3nc3ccccc23)c1 | 47.9% (inactive) |
| COC12C=C/C(=C(/C(=O)OCCSc3ccnn3C)C(=O)CCCCCCCCC3(OC)C=C/C(=C(/C(=O)OCCSc4ccnn4C)C(=O)CCCCCCCC1)O3)O2 | 27.9% (inactive) |
| Nc1cccc(-c2ccc(COc3ccc(CC4SC(=O)NC4=O)cc3)cc2)c1 (stereo not given) | 48.4% (inactive) |
| O=Nc1ccc(NC(=O)Nc2ccc([N+](=O)[O-])cc2)cc1 | 110% (inactive) |
| COc1ccc(Oc2ccc(/C=C/C(=O)c3cc4ccccc4oc3=O)cc2)cc1 | 85.6% (inactive) |
| NS(=O)(=O)c1ccc(C(=O)N=Nc2c(O)[nH]c3ccc(Cl)cc23)cc1 | 100% (inactive) |
| O=C(Nc1ccc(Oc2cccc(Cl)c2)c(Cl)c1)c1cccnn1 | 101% (inactive) |

| SMILES | growth |
| --- | --- |
| C=C1C(=O)O[C@H]2[C@H]1CC/C(CNC(=O)Cc1c[nH]c3ccccc13)=C\CC[C@@]1(C)O[C@@H]21 | 53.8% (inactive) |
| O=C(NCCCCCCNC(=O)OCc1ccc2c(Cl)cc(Cl)c(O)c2n1)OCc1ccc2c(Cl)cc(Cl)c(O)c2n1 | -42.5% (active) |
| CC/C(=C(\c1ccc(Cl)cc1)c1ccc(OCCN2CCCCC2)cc1)c1ccc(O)cc1 | -9.16% (active) |
| CCN(CC)CCOc1ccc2ccc(=O)oc2c1 | 100% (inactive) |
| COc1ccc(/C=C2\CN(C(=O)C(Cl)Cl)C/C(=C\c3ccc(OC)c(OC)c3)C2=O)cc1OC | 34.3% (inactive) |
| O=S(=O)(Nc1cc(Sc2nc3ccccc3s2)c(O)c2ccccc12)c1ccc2ccccc2c1 | 102% (inactive) |
| CC(C)Cc1nc(Nc2ccccc2)[nH]c(=O)c1C#N | 82.7% (inactive) |
| O=C(NCc1ccc(Cn2c(=O)sn(-c3ccccc3)c2=O)cc1)OCc1ccc2cccc(O)c2n1 | -58.2% (active) |
| COc1cc2c3c(c4c5ccccc5[nH]c4c2c(OC)c1OC)C(=O)N(CCN1CCCCC1)C3=O | 41.7% (inactive) |
| COc1ccc(C/C(C)=C(\c2ccc(O)cc2)c2ccc(OCCN3CCCCC3)cc2)cc1 | 95.6% (inactive) |
| Clc1ccc2nn3c4ccccc4c(OCCN4CCOCC4)nc3c2c1 | 90.6% (inactive) |
| CCn1cc(C(=O)O)c(=O)c2cc(F)c(N3CCN(CC(=O)Nc4ccccc4)C(C)C3)c(F)c21 (stereo not given) | 101% (inactive) |
| O=C(Nc1ccccc1O)c1ccc(CNc2ccnc(C(F)(F)F)c2)cc1 | 60.3% (inactive) |
| C=C1SC(=Nc2ccccc2Cl)N(C(=O)c2sc3ccccc3c2Cl)C1(C)C | 54.8% (inactive) |
| COc1ccc(-c2cc(C(=O)N3N=C(c4ccc(N)cc4)CC3c3ccc(Cl)cc3)c3cc(OC)ccc3n2)cc1 (stereo not given) | 66.6% (inactive) |
| CCOC(=O)CNC1=C(Cl)C(=O)N(Cc2ccc(Cl)cc2)C1=O | 98% (inactive) |
| CCNC(=O)N1CCc2c(Br)c3c(c(OC)c2C1Cc1ccc(OC)cc1)OCO3 (stereo not given) | 36.3% (inactive) |
| C=C1C(=O)O[C@@H]2C3C(=C(C)CC[C@@H]12)CC1O[C@]13C (stereo not given in full) | 94.1% [6.75 µM] (inactive) |
| C[N+]1=C(/C=C/c2ccccc2Cl)C(C)(C)c2ccccc21 | 98.7% (inactive) |
| CCOc1ccc(/C=C/C(=O)c2cccc(OCCCOc3cccc(C(=O)/C=C/c4ccc(OCC)cc4)c3)c2)cc1 | 107% (inactive) |
